Source: PubChem BioAssay
Hits are enriched below; roughly 1.1% of the tested compounds scored in any of these assays.
MOR-DOR inv ag: inverse agonists of MOR-DOR heterodimerization, primary screen, cell-based, luminescence | AID 504357, 2011 | 0.21% of 340,000 active | cell-based MOR-DOR heterodimer luminescence, inverse agonism | Mu-type opioid receptor (Homo sapiens) + Delta-type opioid receptor (Homo sapiens), … | inhibition, % at 9.3 µM; in the data active means inhibition above about 22%, passing the limit was not always enough
Target sequence (P35372 whole entry, looked up): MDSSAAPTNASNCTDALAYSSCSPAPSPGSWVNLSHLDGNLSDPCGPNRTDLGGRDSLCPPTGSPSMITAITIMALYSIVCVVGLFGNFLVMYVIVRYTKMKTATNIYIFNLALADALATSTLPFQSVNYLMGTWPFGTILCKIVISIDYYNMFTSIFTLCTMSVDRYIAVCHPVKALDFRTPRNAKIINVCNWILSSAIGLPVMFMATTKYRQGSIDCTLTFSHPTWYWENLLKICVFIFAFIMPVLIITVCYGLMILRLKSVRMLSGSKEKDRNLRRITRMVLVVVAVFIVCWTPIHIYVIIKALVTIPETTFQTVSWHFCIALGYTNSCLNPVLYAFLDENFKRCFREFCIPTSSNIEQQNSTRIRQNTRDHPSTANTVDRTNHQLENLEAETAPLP
Target sequence (P41143 whole entry, looked up): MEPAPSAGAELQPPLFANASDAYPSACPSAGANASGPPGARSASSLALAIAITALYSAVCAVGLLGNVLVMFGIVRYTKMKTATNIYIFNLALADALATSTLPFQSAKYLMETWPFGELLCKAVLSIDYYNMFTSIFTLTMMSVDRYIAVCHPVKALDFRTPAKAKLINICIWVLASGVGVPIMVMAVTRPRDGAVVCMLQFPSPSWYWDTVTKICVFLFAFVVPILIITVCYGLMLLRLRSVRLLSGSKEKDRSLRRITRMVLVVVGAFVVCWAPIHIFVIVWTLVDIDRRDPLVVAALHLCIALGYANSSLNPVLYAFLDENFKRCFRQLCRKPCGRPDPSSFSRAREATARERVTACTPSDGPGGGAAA
HTR5A inv ag: HTR5A inverse agonists in luminescence cell assay, primary screen, counter-screen for OPRM1-OPRD1 heterodimer inverse agonist project, full-deck HTS; 5-hydroxytryptamine receptor 5A (Homo sapiens), P47898; HTR5A cell line, inverse agonism; inhibition, % at 9.3 µM; 0.083% of 340,000 active; AID 504634, 2011; in the data active means inhibition mostly above about 23%, no sharp cut-off; inactive means mostly below about 18%
HTR5A ag: HTR5A agonists in luminescence cell assay, primary screen, counter-screen for OPRM1-OPRD1 heterodimer agonist project, full-deck HTS | 5-hydroxytryptamine receptor 5A (Homo sapiens), P47898 | cell-based | activation, % at 9.3 µM | 0.61% of 340,000 active | AID 504692, 2011; in the data active means activation mostly above about 9.5%, no sharp cut-off; inactive means mostly below about 7.6%
OPRM1-OPRD1 ag: agonists of OPRM1-OPRD1 heterodimerization, primary screen, cell-based, luminescence; 0.3% of 340,000 active; cells; AID 504326, 2011; Mu-type opioid receptor (Homo sapiens) + Delta-type opioid receptor (Homo sapiens), …; activation, % at 9.3 µM; in the data active means activation above about 18%
Hits are given with their value.

O=C1OCCN1C(=O)[C@H]1[C@H](c2ccc(Cl)cc2)C(c2ccccc2)=NN1c1ccccc1 was read as MOR-DOR inv ag inactive, HTR5A inv ag inactive, HTR5A ag 5.5 and OPRM1-OPRD1 ag inactive.
Screening CN(C)CCCN(C(=O)c1ccc(S(=O)(=O)N2CCOCC2)cc1)c1nc2ccc(F)cc2s1 returned MOR-DOR inv ag inactive, HTR5A inv ag inactive, HTR5A ag inactive and OPRM1-OPRD1 ag inactive.
For CC(C)(C)C(=O)N1CCC(O)(CS(=O)(=O)Cc2ccc(Cl)cc2)CC1 the results were MOR-DOR inv ag inactive, HTR5A inv ag inactive, HTR5A ag 12.3 and OPRM1-OPRD1 ag inactive.
Screening CCCCc1ccc(NC(=S)N2CCCC2)cc1 returned MOR-DOR inv ag inactive, HTR5A inv ag inactive, HTR5A ag 12 and OPRM1-OPRD1 ag inactive.
Screening Cc1ccc(N=C2C(=O)Nc3ccc(C)c(Br)c32)cc1 returned MOR-DOR inv ag 67, HTR5A inv ag inactive, HTR5A ag inactive and OPRM1-OPRD1 ag inactive.
For C/C(=N\NC(=O)c1cc(C)nc2ccccc12)c1ccccn1 the results were MOR-DOR inv ag inactive, HTR5A inv ag inactive, HTR5A ag inactive and OPRM1-OPRD1 ag inactive.
Screening Cc1cc(C)c(C)c(S(=O)(=O)N2CCN(C(=O)CNC(=O)c3ccco3)CC2)c1C returned MOR-DOR inv ag inactive, HTR5A inv ag inactive, HTR5A ag 14 and OPRM1-OPRD1 ag inactive.
CN(C)S(=O)(=O)c1cccc(NC(=S)NNC(=O)c2cc3ccccc3cc2O)c1 was read as MOR-DOR inv ag inactive, HTR5A inv ag inactive, HTR5A ag inactive and OPRM1-OPRD1 ag inactive.
O=C(CSc1nc(O)cc(=O)n1-c1ccc(Cl)c(Cl)c1)Nc1ccc(Cl)cc1Cl was read as MOR-DOR inv ag inactive, HTR5A inv ag inactive, HTR5A ag 10 and OPRM1-OPRD1 ag inactive.
CCCOc1ccc(CC2CCC(=O)NC2=O)cc1 (stereo unspecified) was read as MOR-DOR inv ag inactive, HTR5A inv ag inactive, HTR5A ag inactive and OPRM1-OPRD1 ag inactive.
Screening CSCCC(NS(=O)(=O)c1ccc(C)cc1)C(=O)N1CCN(C(C)=O)CC1 (stereo unspecified) returned MOR-DOR inv ag inactive, HTR5A inv ag inactive, HTR5A ag inactive and OPRM1-OPRD1 ag inactive.
Screening COc1ccc(-c2cc(C3CCN(c4cc(Cl)nc(N)n4)CC3)[nH]n2)cc1 returned MOR-DOR inv ag inactive, HTR5A inv ag inactive, HTR5A ag inactive and OPRM1-OPRD1 ag inactive.
Screening Cc1ccc(NC(=O)COc2cccc(C)c2C)cc1S(=O)(=O)N1CCCCCC1 returned MOR-DOR inv ag inactive, HTR5A inv ag inactive, HTR5A ag 11 and OPRM1-OPRD1 ag inactive.
CC(C)(C)CN1CCN(CCCc2ccccc2)C(CCO)C1 (stereo unspecified) was read as MOR-DOR inv ag inactive, HTR5A inv ag inactive, HTR5A ag inactive and OPRM1-OPRD1 ag inactive.
`CC(=O)Nc1ccc(-n2c(C)nc(=O)c(-c3ccccc3)c2C)cc1` gave MOR-DOR inv ag inactive, HTR5A inv ag inactive, HTR5A ag 10.4 and OPRM1-OPRD1 ag inactive.
CCCN(CC(=O)Nc1ccccc1C)C(=O)c1ccc(C(=O)c2ccccc2)cc1 was read as MOR-DOR inv ag inactive, HTR5A inv ag inactive, HTR5A ag inactive and OPRM1-OPRD1 ag inactive.
For Cc1c(/C=N\NC(=O)c2csc3ccccc23)cnn1C the results were MOR-DOR inv ag inactive, HTR5A inv ag inactive, HTR5A ag 10.7 and OPRM1-OPRD1 ag inactive.
For CCOC(=O)C1=C(CC)OC(N)=C(C#N)C1c1cccs1 (stereo unspecified) the results were MOR-DOR inv ag inactive, HTR5A inv ag inactive, HTR5A ag 11 and OPRM1-OPRD1 ag inactive.
Screening COc1ccc(CCNS(=O)(=O)c2ccc3c(c2)NC(=O)CS3)cc1OC returned MOR-DOR inv ag inactive, HTR5A inv ag inactive, HTR5A ag 11 and OPRM1-OPRD1 ag inactive.
For Cc1c(NC(=O)c2ccc3c(c2)C(=O)N(CC2CCCO2)C3=O)cccc1C(=O)O (stereo unspecified) the results were MOR-DOR inv ag inactive, HTR5A inv ag inactive, HTR5A ag 10.4 and OPRM1-OPRD1 ag inactive.
For CCCn1c(NCc2ccco2)nc2c1c(=O)n(C)c(=O)n2C the results were MOR-DOR inv ag inactive, HTR5A inv ag inactive, HTR5A ag inactive and OPRM1-OPRD1 ag inactive.
Screening CCOC(=O)N1CCN(C(=O)CSc2nnc(Cn3c(=O)sc4ccccc43)n2C)CC1 returned MOR-DOR inv ag inactive, HTR5A inv ag inactive, HTR5A ag inactive and OPRM1-OPRD1 ag inactive.
`O=C(CN1CCN(c2ccccc2O)CC1)Nc1ccc([N+](=O)[O-])cc1Br` gave MOR-DOR inv ag inactive, HTR5A inv ag inactive, HTR5A ag 10.9 and OPRM1-OPRD1 ag inactive.
For COc1ccc(C(=O)C(CCC(CNC(C)(C)C)C(=O)c2ccc(OC)cc2)CNC(C)(C)C)cc1 (stereo unspecified) the results were MOR-DOR inv ag inactive, HTR5A inv ag inactive, HTR5A ag 13 and OPRM1-OPRD1 ag inactive.
CN(C1CCS(=O)(=O)C1)S(=O)(=O)c1ccccc1[N+](=O)[O-] (stereo unspecified) was read as MOR-DOR inv ag inactive, HTR5A inv ag inactive, HTR5A ag 11 and OPRM1-OPRD1 ag inactive.
Cc1cn(CC(=O)NCCCn2ccnc2)c(=O)[nH]c1=O was read as MOR-DOR inv ag inactive, HTR5A inv ag inactive, HTR5A ag inactive and OPRM1-OPRD1 ag inactive.
For COc1ccc(CN2C(=O)C(C)Nc3ncnc(N4CCN(c5ccccc5)CC4)c32)cc1 (stereo unspecified) the results were MOR-DOR inv ag 50, HTR5A inv ag 42, HTR5A ag inactive and OPRM1-OPRD1 ag inactive.
Screening CCN1CCN(S(=O)(=O)c2c[nH]c(C(=O)OC)c2)CC1 returned MOR-DOR inv ag inactive, HTR5A inv ag inactive, HTR5A ag inactive and OPRM1-OPRD1 ag inactive.
`O=C1[C@H](Oc2ccccc2)[C@@H](c2ccccc2)N1c1ccncc1` gave MOR-DOR inv ag inactive, HTR5A inv ag inactive, HTR5A ag 9.4 and OPRM1-OPRD1 ag inactive.
Screening Cc1ccccc1N1CCN(C2CCCN(C(=O)CCC3(C)CC3)C2)CC1 (stereo unspecified) returned MOR-DOR inv ag inactive, HTR5A inv ag inactive, HTR5A ag 10.4 and OPRM1-OPRD1 ag inactive.
Screening Cc1nn(-c2ccccc2)c(C)c1NC(=O)COc1ccc2ccccc2c1 returned MOR-DOR inv ag inactive, HTR5A inv ag inactive, HTR5A ag 10.3 and OPRM1-OPRD1 ag inactive.
`C/C(=N\NC(=S)NCc1ccccc1)c1ccc(Br)cc1` gave MOR-DOR inv ag inactive, HTR5A inv ag inactive, HTR5A ag inactive and OPRM1-OPRD1 ag inactive.
For O=C(CCC(=O)OCC(=O)c1ccc(Br)cc1)NC1CCCCC1 the results were MOR-DOR inv ag inactive, HTR5A inv ag inactive, HTR5A ag inactive and OPRM1-OPRD1 ag inactive.
Cc1cc(C(=O)c2ccccc2)cc(C)c1O was read as MOR-DOR inv ag inactive, HTR5A inv ag inactive, HTR5A ag inactive and OPRM1-OPRD1 ag inactive.
For Cc1nc(N2CCCCC2)c2c(C)c(C(=O)Nc3cccc(C(F)(F)F)c3)sc2n1 the results were MOR-DOR inv ag inactive, HTR5A inv ag inactive, HTR5A ag 14.2 and OPRM1-OPRD1 ag inactive.
